This note sets out measurements from PubChem BioAssay (NCI).

The panel holds about 83,000 compounds, 20% with a hit somewhere; the sample as a whole holds those more often.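 Testing used 96-well plates and a 48-hour single-concentration exposure. Example: -40 means 40% of the starting cells died.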 A number with no mark means an inactive call. Calls of active or inactive are those of the source. The calls were made as follows: active = growth percent below 10; inactive = the rest.

Among the test systems are NCI-H23 lung; NCI-H226 lung; NCI-H322M lung; HOP-62 NSCLC; NCI-H460 lung; HOP-92 NSCLC; NCI-H522 lung; A549/ATCC NSCLC; 786-0 renal; COLO 205 colon; DU-145 prostate; K-562 leukemia; MALME-3M melanoma; MDA-MB-231 breast; RXF 393 renal; SF-268 CNS; SF-295 CNS; SF-539 CNS; UACC-257 melanoma; M14 melanoma.
What all share (test): NCI-60 one-dose screen, 48 h (100 = growth as untreated, 0 = no growth, -100 = all killed)
Settings in all cases: 10 µM unless noted

Turning to `Cc1ccc(-c2ccc(/C=C(\C#N)c3nc(-c4ccco4)cs3)o2)cc1`, the growth in the experiment on NCI-H23 lung is 95%; in the experiment on NCI-H226 lung, 92.7%; in the experiment with NCI-H322M lung it was 90.2%; with HOP-62 NSCLC it was 97.5%; in the experiment on NCI-H460 lung it was 99.3%; with HOP-92 NSCLC, 100%. In addition, the growth in the experiment on NCI-H522 lung is 96.4%; with A549/ATCC NSCLC, 103%; in the experiment on 786-0 renal, 106%; with COLO 205 colon, 99.1%; in the experiment with DU-145 prostate, 108%; with K-562 leukemia, 95%. Besides, the growth is 109% in the experiment on MALME-3M melanoma; 93% with MDA-MB-231 breast; 136% with RXF 393 renal; 107% in the experiment with SF-268 CNS; 96.6% in the experiment on SF-295 CNS; 103% with SF-539 CNS. In addition, the results for the growth in the experiment on UACC-257 melanoma and in the experiment on M14 melanoma were 113% and 93.7%, respectively.

For `Nc1nc2c(c(=O)[nH]1)C(c1ccc3c(c1)OCO3)C=C(C(=O)O)N2` (stereo not given), the growth is 109% in the experiment on NCI-H23 lung; 115% with NCI-H226 lung; 114% in the experiment with NCI-H322M lung; 115% in the experiment with HOP-62 NSCLC; 110% in the experiment with NCI-H460 lung; 117% in the experiment with HOP-92 NSCLC. Moreover, the growth in the experiment on NCI-H522 lung is 106%; in the experiment with A549/ATCC NSCLC, 99.2%; in the experiment with 786-0 renal it was 98.3%; in the experiment with COLO 205 colon, 119%; with DU-145 prostate, 112%; in the experiment on K-562 leukemia, 99.7%. The growth in the experiment with MALME-3M melanoma is 101%; in the experiment on MDA-MB-231 breast, 121%; in the experiment with RXF 393 renal it was 120%; in the experiment with SF-268 CNS, 112%; in the experiment with SF-295 CNS, 94.2%; in the experiment with SF-539 CNS, 101%. Moreover, the growth in the experiment with UACC-257 melanoma was 97%; in the experiment with M14 melanoma it was 112%.

With `CN1CCN(CCOc2ccc(-c3cnc4c(-c5cccc(F)c5)cnn4c3)cc2)CC1`, the growth was 62.6% in the experiment with NCI-H23 lung; 109% in the experiment with NCI-H226 lung; 89.8% in the experiment on NCI-H322M lung; 90% in the experiment on HOP-62 NSCLC; 1.99% (active) in the experiment on NCI-H460 lung; 24.8% in the experiment on HOP-92 NSCLC. The growth in the experiment with NCI-H522 lung is 82%; in the experiment with A549/ATCC NSCLC, 49.4%; in the experiment with 786-0 renal, 57%; with COLO 205 colon, 32.4%; in the experiment on DU-145 prostate it was 71.8%; in the experiment with K-562 leukemia it was -33.6% (active). For the same compound, the growth in the experiment on MALME-3M melanoma is 60.6%; in the experiment with MDA-MB-231 breast it was 47.7%; in the experiment on RXF 393 renal, 66.3%; in the experiment on SF-268 CNS it was 80.4%; in the experiment with SF-295 CNS, 79.6%; in the experiment on SF-539 CNS it was 70.6%. Also, the results for the growth in the experiment with UACC-257 melanoma and in the experiment with M14 melanoma were 67.1% and 2.02% (active), respectively.

With `C=C(C)[C@@H]1CC[C@]2(C(=O)O)CC[C@]3(C)[C@H](CC[C@@H]4[C@@]5(C)C/C(=C/c6ccc(OC)cc6)C(=O)C(C)(C)[C@@H]5CC[C@]43C)[C@@H]12`, the growth was 8.25% (active) in the experiment with NCI-H23 lung; 25% in the experiment with NCI-H226 lung; 30.4% with NCI-H322M lung; 23.8% in the experiment on HOP-62 NSCLC; 1.81% (active) with NCI-H460 lung; 18.9% in the experiment with HOP-92 NSCLC. For the same compound, the growth with NCI-H522 lung is 12.7%; in the experiment on A549/ATCC NSCLC it was 16.8%; with 786-0 renal it was 25.1%; in the experiment with COLO 205 colon, 2.57% (active); in the experiment on DU-145 prostate, 34.4%; with K-562 leukemia, 15.6%. The growth with MALME-3M melanoma is 42.2%; in the experiment with MDA-MB-231 breast, 32.4%; in the experiment with RXF 393 renal, 43.9%; in the experiment with SF-268 CNS, 38.8%; in the experiment with SF-295 CNS, 11.9%; with SF-539 CNS it was 22.1%. In addition, the growth in the experiment with UACC-257 melanoma was 31.1%; with M14 melanoma it was 25.3%.

In the case of `Cc1csc(-c2ccc3c(c2)COC3(CCCN(C)C)c2ccc(F)cc2)c1` (stereo not given), the growth with NCI-H23 lung is 88.9%; in the experiment on NCI-H226 lung it was 95.8%; in the experiment on NCI-H322M lung, 77%; in the experiment on HOP-62 NSCLC it was -64.4% (active); in the experiment with NCI-H460 lung it was -45.7% (active); in the experiment on HOP-92 NSCLC, 34.3%. In addition, the growth in the experiment with NCI-H522 lung was -38.8% (active); with A549/ATCC NSCLC it was 31.3%; with 786-0 renal, 61.8%; with COLO 205 colon, -69.1% (active); in the experiment on DU-145 prostate, 42.8%; in the experiment on K-562 leukemia it was -19.9% (active). Moreover, the growth in the experiment with MALME-3M melanoma was -71.9% (active); in the experiment on MDA-MB-231 breast it was 44.3%; in the experiment with RXF 393 renal, 43.5%; in the experiment on SF-268 CNS, 57.2%; in the experiment with SF-295 CNS it was 73.7%; in the experiment on SF-539 CNS it was 73.9%. Also, the growth with UACC-257 melanoma is -57.7% (active); in the experiment with M14 melanoma, -70.3% (active).

On to `c1cnc2[nH]cc(-c3csc(-c4cn(CCCN5CCCCC5)c5ccccc45)n3)c2c1`, for which the growth with NCI-H23 lung is 79.7%; in the experiment on NCI-H226 lung, 77%; in the experiment with NCI-H322M lung, 83.8%; with HOP-62 NSCLC, 54.6%; with NCI-H460 lung, 10.1%; in the experiment with HOP-92 NSCLC, 35.1%. For the same compound, the growth was 79.2% in the experiment on NCI-H522 lung; 58.3% in the experiment on A549/ATCC NSCLC; 56.3% with 786-0 renal; -74% (active) with COLO 205 colon; 67% in the experiment on DU-145 prostate; -45.4% (active) in the experiment with K-562 leukemia. For the same compound, the growth is -55% (active) with MALME-3M melanoma; 45% with MDA-MB-231 breast; 52.3% in the experiment with RXF 393 renal; 58.9% with SF-268 CNS; 88.8% in the experiment on SF-295 CNS; -48.5% (active) in the experiment with SF-539 CNS. In addition, the growth is 92% with UACC-257 melanoma and -77.8% (active) in the experiment with M14 melanoma.

As to `Cn1c(/C(C#N)=C/c2ccc3ccccc3c2)cc2ccccc21`, the growth is 19.4% in the experiment on NCI-H23 lung; 40.5% in the experiment on NCI-H226 lung; 48.9% in the experiment on NCI-H322M lung; 38.2% in the experiment on HOP-62 NSCLC; 6.27% (active) in the experiment with NCI-H460 lung; 64.8% with HOP-92 NSCLC. The growth in the experiment with NCI-H522 lung was 27.1%; with A549/ATCC NSCLC, 29.8%; with 786-0 renal it was 34.1%; in the experiment with COLO 205 colon, 2.87% (active); with DU-145 prostate it was 14.9%; in the experiment with K-562 leukemia, 13.9%. Further, the growth in the experiment with MALME-3M melanoma is 46.5%; in the experiment with MDA-MB-231 breast, 5.53% (active); in the experiment on RXF 393 renal, 41.1%; in the experiment with SF-268 CNS, 42.9%; in the experiment with SF-295 CNS it was 3.45% (active); in the experiment on SF-539 CNS, 3.9% (active). The growth was 84.8% with UACC-257 melanoma and 5.87% (active) with M14 melanoma.

As for `COc1cc(/C=C/c2cc(/C=C/c3ccc(O)c(OC)c3)n(-c3ccc(Cl)cc3)c(=O)n2)ccc1O`, the growth with NCI-H23 lung was 93.7%; in the experiment on NCI-H226 lung, 91.3%; with NCI-H322M lung, 82%; with HOP-62 NSCLC it was 90.1%; in the experiment with NCI-H460 lung it was 92.3%; in the experiment with HOP-92 NSCLC, 88.6%. Besides, the growth in the experiment with NCI-H522 lung is 91.3%; in the experiment with A549/ATCC NSCLC, 98.1%; in the experiment with 786-0 renal, 92.6%; in the experiment with COLO 205 colon, 91.3%; in the experiment on DU-145 prostate, 91.7%; in the experiment with K-562 leukemia, 72.6%. For the same compound, the growth with MALME-3M melanoma is 100%; with MDA-MB-231 breast it was 60.3%; in the experiment with RXF 393 renal, 90.7%; in the experiment with SF-268 CNS, 76.1%; in the experiment with SF-295 CNS, 97.3%; in the experiment with SF-539 CNS, 78.1%. The values for the growth in the experiment with UACC-257 melanoma and in the experiment with M14 melanoma were 97% and 88.3%, respectively.
